The values that follow come from PubChem BioAssay (NCATS).

The structures appear in SMILES notation. Records with an inconclusive call do not appear. Activity calls are given as the source filed them. Calls come from the whole dose curve; as a rule, active = well fitted curve in the direction sought with a large enough effect; inconclusive = small, poorly fitted or top-dose-only effect, or another doubt; inactive = no such curve, though single readings can be large; an effect the other way counts as inactive or inconclusive.

Test [1] in a line: qHTS of pediatric cancer cell lines to identify multiple opportunities for drug repurposing: Primary screen for SJ-GBM2 cells (AID 1347091). In a few lines:
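Viability measured as metabolically active cells via CellTiter-Glo luminescence following 48 hours of compound exposure, 11-point dilutions in confirmatory testing. 500-1,000 cells/well plated 5 hours before dosing; controls were DMSO and 2.3 µM bortezomib.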
(Quantitative high-throughput screening tests each substance at several concentrations.)

Test [2] can be described thus: qHTS of pediatric cancer cell lines to identify multiple opportunities for drug repurposing: Primary screen for A673 cells (AID 1347092). Note: nearly all actives have a fitted effect of over 45% in size. In a few lines:
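48 h compound exposure, A673, 500-1,000 cells/well, 37 degrees C/5% CO2. MIPE: 11-point, 0.78 nM-46 µM; NPC: 8-point, 0.59 nM-46 µM (final). Readout CellTiter-Glo luminescence after 15 min RT.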

Test [3] is described as follows: qHTS of pediatric cancer cell lines to identify multiple opportunities for drug repurposing: Primary screen for BT-37 cells (AID 1347094). Note: series mostly up to about 57 µM. In a few lines: (§1)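 Cells plated at 500-1,000/well in growth medium, compounds added after 5 h. MIPE tested at 11 points (from 0.78 nM), NPC at 8 points (from 0.59 nM). CellTiter-Glo luminescence after 48 h; concentration-response curves from primary screen.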

Test [4] in a line: qHTS of pediatric cancer cell lines to identify multiple opportunities for drug repurposing: Primary screen for NB-EBc1 cells (AID 1347095). In a few lines: as §1
The nature of test [5]: qHTS of pediatric cancer cell lines to identify multiple opportunities for drug repurposing: Primary screen for U-2 OS cells (AID 1347096). Note: nearly all actives have a fitted effect of over 50% in size. The essentials:
(§2)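 Viability after 48 h compound treatment at 37C, 500-1,000 cells/well, read as ATP luminescence with CellTiter-Glo. Primary screens used 11-point (MIPE, 0.78 nM-46 µM) or 8-point (NPC, 0.59 nM-46 µM) final concentrations; follow-up screens used 11-point dilutions.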

Test [6] can be described thus: qHTS of pediatric cancer cell lines to identify multiple opportunities for drug repurposing: Primary screen for Saos-2 cells (AID 1347097). Note: nearly all actives have a fitted effect of over 40% in size. In a few lines:
as §1

Test [7] can be described thus: qHTS of pediatric cancer cell lines to identify multiple opportunities for drug repurposing: Primary screen for SK-N-SH cells (AID 1347098). Note: nearly all actives have a fitted effect of over 65% in size. Note: potency is the fitted concentration of half-maximal effect. The essentials: (§3)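 Cells (500-1,000/well) rested 5 h, then received compounds for 48 h; metabolically active cells were measured by CellTiter-Glo luminescence. Final concentrations spanned up to 46 µM (MIPE, 11-point) or 0.59 nM-46 µM (NPC, 8-point) in primary screens, 11-point in follow-ups.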

Test [8] in a line: qHTS of pediatric cancer cell lines to identify multiple opportunities for drug repurposing: Primary screen for LAN-5 cells (AID 1347100). In a few lines: as §2
Test [9] is described as follows: qHTS of pediatric cancer cell lines to identify multiple opportunities for drug repurposing: Primary screen for BT-12 cells (AID 1347101). Note: nearly all actives have a fitted effect of over 25% in size. Note: potency is the fitted concentration of half-maximal effect. The essentials:
as §3

Test [10] can be described thus: qHTS of pediatric cancer cell lines to identify multiple opportunities for drug repurposing: Primary screen for Rh18 cells (AID 1347102). Note: nearly all actives have a fitted effect of over 65% in size. In a few lines:
as §2

A short description of test [11]: qHTS of pediatric cancer cell lines to identify multiple opportunities for drug repurposing: Primary screen for OHS-50 cells (AID 1347103). Note: nearly all actives have a fitted effect of over 40% in size. Note: potency is the fitted concentration of half-maximal effect. The essentials: as §3
Test [12] can be described thus: qHTS of pediatric cancer cell lines to identify multiple opportunities for drug repurposing: Primary screen for RD cells (AID 1347104). Note: nearly all actives have a fitted effect of over 55% in size. The essentials: as §1
Test [13] can be described thus: qHTS of pediatric cancer cell lines to identify multiple opportunities for drug repurposing: Primary screen for MG 63 (6-TG R) cells (AID 1347105). Note: nearly all actives have a fitted effect of over 50% in size. Note: potency is the fitted concentration of half-maximal effect. In a few lines: as §1
Test [14] can be described thus: qHTS of pediatric cancer cell lines to identify multiple opportunities for drug repurposing: Primary screen for Rh41 cells (AID 1347108).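 Note: series mostly up to about 46 µM; luminescence drop marks cytotoxic hits; nearly all actives have a fitted effect of over 70% in size.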 The essentials:
as §1

Test [15] can be described thus: qHTS of pediatric cancer cell lines to identify multiple opportunities for drug repurposing: Confirmatory screen for NB1643 cells (AID 1347109). Note: potency is the fitted concentration of half-maximal effect; nearly all actives have a fitted effect of over 45% in size. The essentials: as §2
The nature of test [16]: qHTS of pediatric cancer cell lines to identify multiple opportunities for drug repurposing: Primary screen for Rh30 cells (AID 1347107). Note: series mostly up to about 46 µM; nearly all actives have a fitted effect of over 75% in size. In a few lines:
as §2

Test [17] in a line: qHTS of pediatric cancer cell lines to identify multiple opportunities for drug repurposing: Primary screen for control Hh wild type fibroblast cells (AID 1347106).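 Note: series mostly up to about 46 µM; a drop in luminescence marks cytotoxicity and a rise apparent proliferation; nearly all actives have a fitted effect of over 55% in size.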 In a few lines:
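Cells (500-1,000/well) in growth media were settled 5 h at 37 degrees C, then given compounds for 48 h. Viability was read as CellTiter-Glo luminescence. Primary runs used MIPE at 11 points (0.78 nM-46 µM) and NPC at 8 points (0.59 nM-46 µM); follow-ups used 11 points.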

Test [18] is described as follows: qHTS of pediatric cancer cell lines to identify multiple opportunities for drug repurposing: Primary screen for NB1643 cells (AID 1347099). Note: nearly all actives have a fitted effect of over 50% in size. The essentials:
as §1

Test [19] can be described thus: qHTS of pediatric cancer cell lines to identify multiple opportunities for drug repurposing: Primary screen for SK-N-MC cells (AID 1347093). Note: series mostly up to about 46 µM. In a few lines:
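Metabolically active cells were quantified by ATP-dependent luminescence (CellTiter-Glo, 15 min at room temperature) following 48 h treatment. Cells had been plated at 500-1,000 per well and settled for 5 h beforehand.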

For `Clc1ccc2nsnc2c1NC1=NCCN1`, the Potency result in test [1], in test [2], in test [3], in test [4], in test [5] and in test [6] was “inactive” throughout. In addition, the Potency result in test [7], in test [8], in test [9], in test [10], in test [11] and in [12] was “inactive” throughout. The Potency entry in test [13] and in test [14] was “inactive” throughout. Further, the Potency in test [15] is 26.1 µM (active).

As for `Cc1ccc(-c2cc(C(F)(F)F)nn2-c2ccc(S(N)(=O)=O)cc2)cc1`, the Potency result in test [1], in [2], in test [4], in test [5], in test [7] and in test [8] was “inactive” in each case. In addition, the Potency result in [9], in test [10] and in test [13] was “inactive” each time. For the same molecule, in [16], the outcome was inactive.

Turning to `CCC1(c2ccccc2)C(=O)NCNC1=O`, the Potency result in [1], in [3], in test [4], in test [5], in test [8] and in test [9] was “inactive” in each case. The Potency result in test [10], in test [11], in test [17] and in [14] was “inactive” each time. Besides, the molecule was called inactive in [16].

For `OCCN(CCO)c1nc(N2CCCCC2)c2nc(N(CCO)CCO)nc(N3CCCCC3)c2n1`, the Potency result in [1], in test [3], in test [4], in [5], in test [18] and in test [8] was “inactive” in each case. Further, the Potency result in test [10], in [17] and in [14] was “inactive” throughout. The Potency in test [11] was 21.7 µM (active). The call in test [16] was inactive.

With `CC1(CN2CCC(n3c(=O)[nH]c4ccccc43)CC2)OCc2ccccc2-n2cccc21` (stereo not drawn), the Potency entry in test [1], in test [3], in test [8], in test [9], in test [10] and in [13] was “inactive” in each case. Besides, the Potency in test [7] is 24.4 µM (active). Also, in test [16], the molecule was called inactive.

With `Cn1cnc2c1c(=O)[nH]c(=O)n2C`, the Potency entry in test [7] and in test [17] was “inactive” each time. In test [16], the molecule was classed as inactive.

Regarding `CC1COc2c(N3CCN(C)CC3)c(F)cc3c(=O)c(C(=O)O)cn1c23` (stereo not drawn), the Potency result in [1], in test [3], in test [4], in test [6], in test [8] and in test [9] was “inactive” in each case. Further, the Potency result in test [10], in test [11], in [13] and in test [14] was “inactive” throughout.

Turning to `Fc1ccc([C@@H]2CCNC[C@H]2COc2ccc3c(c2)OCO3)cc1`, the Potency result in test [3], in [4], in test [5], in test [6], in test [7] and in test [18] was “inactive” in each case. For the same molecule, the Potency entry in test [8], in test [9], in test [13] and in test [14] was “inactive” each time.

As to `C[C@H]1c2cccc(O)c2C(O)=C2C(=O)[C@]3(O)C(O)=C(C(N)=O)C(=O)[C@@H](N(C)C)[C@@H]3[C@@H](O)[C@@H]21`, the Potency result in test [1], in test [19], in test [4], in [7], in test [18] and in test [8] was “inactive” throughout. Further, the Potency result in test [10], in test [11], in [12], in [13] and in test [14] was “inactive” throughout. Moreover, the Potency in test [9] is 24.3 µM (active). Moreover, the molecule was called inactive in test [16].

In the case of `CN1C(C(=O)Nc2ccccn2)=C(O)c2ccccc2S1(=O)=O`, the Potency entry in test [1], in test [2], in test [6], in [7], in test [9] and in test [10] was “inactive” throughout. Moreover, the Potency entry in test [11], in test [13] and in test [14] was “inactive” throughout. The call in test [16] was inactive.

`Nc1nc2c(ncn2COC(CO)CO)c(=O)[nH]1`: the Potency result in test [4], in test [5], in test [7], in test [8], in test [10] and in [12] was “inactive” each time. Further, in test [16], the molecule was classed as inactive.

As for `Cc1cn([C@H]2C[C@H](N=[N+]=[N-])[C@@H](CO)O2)c(=O)[nH]c1=O`, the Potency entry in [1], in test [3], in [4], in [5], in test [8] and in test [9] was “inactive” throughout. The Potency entry in [10], in [11], in test [13], in test [17] and in [14] was “inactive” in each case.

`CN1CCC(=C2c3ccccc3CC(=O)c3sccc32)CC1`: the Potency entry in [1], in test [3], in test [4], in [5], in test [6] and in test [18] was “inactive” throughout. The Potency entry in test [8], in test [9], in test [10], in test [17] and in test [14] was “inactive” throughout. Besides, the Potency in test [7] is 24.1 µM (active); in [13], 23.5 µM (active). Also, in test [16], the call was inactive.
